Data as given in the supplement of paper PMC5662767.
Where a name gives a salt, the structure may show the parent alone.

Test system: Drosophila S2 cl14 SmoIP sensor cells
Assay: normalized SmoIP GFP fluorescence (untreated unstimulated = 0%, untreated Hh-stimulated = 100%); higher = more Smo activation sensor fluorescence
Conditions: compound concentration: 2 uM, 24 h
[1] = stimulation: Hh conditioned medium (+Hh)
[2] = stimulation: mock conditioned medium (-Hh)
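Further: flow cytometry read-out as median GFP intensity of gated cells, compounds added 30 min before Hh-conditioned or mock medium, mock-treated cells serving as unstimulated baseline.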

Row | SMILES | normalized SmoIP GFP fluorescence [1] [%] | normalized SmoIP GFP fluorescence [2] [%]
1 | Oc1ccc(Nc2nc(-c3ccc(Cl)cc3)cs2)cc1 | 113 | -0.151
2 | CC1=C(C(=O)OC(C)C)C(c2cccc([N+](=O)[O-])c2)C(C(=O)OC2CN(C(c3ccccc3)c3ccccc3)C2)=C(N)N1 (centres undefined) [azelnidipine] | 111 | -1.23
3 | O=C(NCc1cccc(O)c1)Nc1nc(-c2ccncc2)cs1 | 107 | -2.93
4 | O=C(Nc1ccccc1-c1cn2c(CN3CCNCC3)csc2n1)c1cnc2ccccc2n1 | 107 | 1.57
5 | COC(=O)[C@]12CCC(C)(C)C[C@H]1[C@H]1C(=O)C=C3[C@@]4(C)C=C(C#N)C(=O)C(C)(C)[C@@H]4CC[C@@]3(C)[C@]1(C)CC2 [bardoxolone-methyl] | 102 | 0.986
6 | N#Cc1c(Oc2ccc(F)c(NC(=O)Cc3cccc(C(F)(F)F)c3)c2)ccc2nc(NC(=O)C3CC3)sc12 | 126 | -0.889
7 | CCCCN(Cc1ccc(C(=O)NO)cc1)C(=O)Nc1ccccc1 [nexturastat-a] | 105 | 6.74
8 | O=C(NCCCNc1nc(Nc2cccc(NC(=O)N3CCCC3)c2)ncc1I)c1cccs1 | 257 | 78.4
9 | CCc1cc2c(cc1N1CCC(N3CCOCC3)CC1)C(C)(C)c1[nH]c3cc(C#N)ccc3c1C2=O | 148 | 8.36
10 | Cc1c(Nc2ncccc2C(=O)O)cccc1C(F)(F)F [flunixin-meglumin] | 123 | -12.6
11 | CC(C)n1nc(-c2cc3cc(O)ccc3[nH]2)c2c(N)ncnc21 | 117 | -12.7
12 | c1ccc2c(Oc3nc(Nc4ccc(N5CCOCC5)cc4)c4ncn(C5CCCCC5)c4n3)cccc2c1 [purmorphamine] | 107 | -1.23
13 | Cc1cccc(CC(=O)N2CCc3c2ccc(-c2cn(C)c4ncnc(N)c24)c3F)n1 | 102 | -1.63
14 | COc1cc(OC)c(/C=C/S(=O)(=O)Cc2ccc(OC)c(NCC(=O)O)c2)c(OC)c1 | 79.7 | -1.34
15 | CS(=O)(=O)c1ccc(-c2cnc(N)c(C(=O)Nc3ccccc3)n2)cc1 | 232 | 74.4
16 | CO[C@H]1C[C@@H]2CC[C@@H](C)[C@@](O)(O2)C(=O)C(=O)N2CCCC[C@H]2C(=O)O[C@H]([C@H](C)C[C@@H]2CC[C@@H](OCCO)[C@H](OC)C2)CC(=O)[C@H](C)/C=C(\C)[C@@H](O)[C@@H](OC)C(=O)[C@H](C)C[C@H](C)/C=C/C=C/C=C/1C [Everolimus(RAD001)] | 32.9 | -10.1

Row | SMILES | normalized SmoIP GFP fluorescence [1] [%] | normalized SmoIP GFP fluorescence [2] [%]
17 | CC(C)(C)NC[C@H](O)COc1nsnc1N1CCOCC1 [timolol-maleate] | 111 | -1.51
18 | Cn1cc(-c2cnn3c(N)c(Br)c([C@@H]4CCCNC4)nc23)cn1 | 185 | 5.65
19 | Cn1ncnc1[C@H]1c2n[nH]c(=O)c3cc(F)cc(c23)N[C@@H]1c1ccc(F)cc1 | 107 | -2.82
20 | Cc1ccc(S(=O)(=O)OCC(=O)Nc2ccc(C(=O)O)c(O)c2)cc1 | 112 | -9.58
21 | Cc1cc(C(C)Nc2ccccc2)c2nc(N3CCOCC3)cc(=O)n2c1 (centres undefined) | 126 | -0.265
22 | CNCc1ccc(-c2[nH]c3cc(F)cc4c3c2CCNC4=O)cc1 | 115 | 0.489
23 | CC(C(O)c1ccc(O)cc1)N1CCC(Cc2ccccc2)CC1 (centres undefined) [ifenprodil-tartrate] | 103 | -5.15
24 | COC(=O)N[C@@H](C)CNc1nccc(-c2cn(C(C)C)nc2-c2cc(Cl)cc(NS(C)(=O)=O)c2F)n1 | 170 | 48.8
25 | CC(C)C[C@@H](C=O)NC(=O)[C@H](CC(C)C)NC(=O)[C@H](CC(C)C)NC(=O)OCc1ccccc1 | 112 | 11.3
26 | Cc1ccc(C(=O)Cn2c3c(sc2=N)CCCC3)cc1 [pifithrin-alpha] | 98.6 | -1
27 | O=C(O)C(Cc1ccccc1[N+](=O)[O-])=NNc1nc(-c2ccc(Cl)c(Cl)c2)cs1 (mixture of isomers) | 127 | 46.7
28 | COc1cc2nc(N(C)CCCNC(=O)C3CCCO3)nc(N)c2cc1OC (centres undefined) [Alfuzosin-hydrochloride] | 101 | -2.42
29 | CNC(=O)c1cccc(-c2ccc3c(N4CCOC[C@@H]4C)nc(N4CCOC[C@@H]4C)nc3n2)c1 | 65.7 | -4.47
30 | Nc1ccccc1NC(=O)c1ccc(CNC(=O)OCc2cccnc2)cc1 | 203 | 6.74
31 | Cc1ccccc1C(OCCN(C)C)c1ccccc1 (centres undefined) [orphenadrine-citrate-norflex] | 142 | -11.7
32 | CN(C)C(=O)C(CCN1CCC(O)(c2ccc(Cl)cc2)CC1)(c1ccccc1)c1ccccc1 [Loperamide-hydrochloride] | 106 | 7.46
